# Measurements from PubChem BioAssay (NCI).
# This is part of a sample that, as a whole, favours compounds with a hit. Of some 83,000 tested, about 20% had one in any assay.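 A percent growth of 40 corresponds to 60% growth inhibition; 0 means no net growth; -100 means all cells died. Active threshold: below 10.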 Values without a mark were called inactive. Active and inactive are the calls of the source.
# Test system: MDA-MB-468 breast
# Assay: NCI-60 one-dose screen, 48 h (100 = growth as untreated, 0 = no growth, -100 = all killed)
# Conditions: 10 µM unless noted
row,SMILES,growth
1,COc1cccc(/C=C/C(=O)/C=C(/C=C/c2cccc(OC)c2OC)OB(F)F)c1OC,52.7%
2,COc1ccc(C(=S)N2CCN(c3cccc(C)c3)CC2)cc1OC,66.3%
3,CC(C)NS(=O)(=O)/N=C1\NC(=O)NC1=C(Cl)Cl,60.6%
4,C/C(=C\c1cc(Cl)ccc1OCC(=O)O)[N+](=O)[O-],112%
5,CCCOc1ccc(-c2nc(-c3ccc(N)cc3)cs2)cc1,110%
6,Clc1ccc2c(NCCNc3nc(N4CCOCC4)nc4ccccc34)ccnc2c1,25.1%
7,COC(=O)[C@]12CC[C@@H](C)[C@H](C)[C@@H]1C1=CC[C@@H]3[C@@]4(C)CC(=O)[C@H](OC(=O)c5ccco5)[C@@]5(C)COC(=C45)C[C@@]3(C)[C@]1(C)CC2,8.15% (active)
8,OC(Cc1cc(CC(O)(C(F)(F)F)C(F)(F)F)nc(CC(O)(C(F)(F)F)C(F)(F)F)c1)(C(F)(F)F)C(F)(F)F,-37% (active)
9,CC(=O)OC[C@]12CC[C@@H](C(=O)CBr)[C@@H]1[C@H]1CC[C@@H]3[C@@]4(C)CCCNC(C)(C)[C@@H]4CC[C@@]3(C)[C@]1(C)CC2,-67.7% [100 µM] (active)
10,Cc1ccc(S(=O)(=O)NC(=O)n2cc(-c3ccncc3)c(-c3ccc(Cl)c(O)c3)n2)cc1,101%
11,COc1cc(Cn2cc3c(c2)-c2oncc2CC3)cc(OC)c1OC,-17.1% (active)
12,CC(O)C(N)=O (stereo not given),107%
13,C=CCc1c2c(c(OC)c3ccoc13)C(=O)/C(=C/c1ccccc1OC)O2,-3.89% (active)
14,COc1ccc2c(c1)C(=O)c1c-2c(OCCN(C)C)nc2cc(OC)c(OC)cc12,81.6%
15,O=c1c2c(O)cccc2oc2c3c(cc(O)c12)O[C@H]1OC=C[C@@H]31,30.2%
16,Cn1cnc2c(F)c(Nc3ccc(Br)cc3Cl)c(C(=O)NOCCO)cc21,92.5%
17,COc1ccc(-c2nn(-c3cccc(NC(=O)c4ccc(N5CCOCC5)c(C(F)(F)F)c4)c3)cc2-c2ccncc2)cc1Cl,80.6%
18,CCCCCCCCCCCC[n+]1ccc2ccccc2c1,-30% (active)
19,C[C@@H](C[C@H](CC1CC1)c1ccccc1)c1ccc2ccccc2c1,101%
20,O=c1c2cc(F)ccc2sc2c(Nc3cccnc3)nc3ccccc3c12,76.4%

row,SMILES,growth
1,O=C1c2ccccc2C(=O)c2c(N=Nc3sc(=O)[nH]c3S)cccc21,104%
2,CC(C)c1ccc(Cn2ccc3c4c(N)nc(NC5CC5)nc4ccc32)cc1,-76% (active)
3,COc1cc(-c2cc(/C=C3\C(=O)Nc4ccccc43)[nH]n2)cc(OC)c1OC,82%
4,Nc1nc(-c2ccccc2Br)nn1-c1nc2ccccc2s1,103%
5,CCOC(=O)/C(=C\c1ccc(-c2ccccc2)cc1)C(C)=O,95%
6,Cc1ccc(NC(=O)c2cc3ccccc3cc2O)c(C)c1,87.6%
7,C#CCOc1ccc2nc(CCl)c(Cl)c(Nc3cccc(C(F)(F)F)c3)c2c1,10.3%
8,N=C(N)c1ccc(-c2ccc(-c3ccc(Cl)cc3Cl)o2)cc1,-84.4% (active)
9,N#Cc1cnc2cc(OC[C@@H](O)CO)c(NC(=O)CC3CSSC3)cc2c1Nc1ccc(OCc2cccc(F)c2)c(Cl)c1,-74.8% (active)
10,Cc1cc(N2CCCCC2)nc(N2CCN(CC(=O)Nc3ccc4c(ccn4Cc4ccccc4)c3)CC2)n1,37.6%
11,O=C(NCCCNc1cc(-c2cn(-c3ccccc3)nc2-c2cccc(O)c2)ccn1)c1ccc(F)cc1,-41.4% (active)
12,Cc1ccc(C)c2c1sc1nc3n[nH]c(N)c3c(=N)n12,97.1%
13,CCOc1ccncc1[N+](=O)[O-],104%
14,CCCCCCCCCCCCOC(=N)N(C)C,104%
15,O=C(O)CCCN1C(=O)NC2(C1=O)c1ccccc1-c1ccccc12,98.2%
16,C/C=C/CC(C)C(O)C1C(=O)NC(CC)C(=O)N(C)CC(=O)N(C)C(CC(C)C)C(=O)NC(C(C)C)C(=O)N(C)C(CC(C)C)C(=O)NC(C)C(=O)NC(C)C(=O)N(C)C(CC(C)C)C(=O)N(C)C(CC(C)C)C(=O)N(C)C(C(C)C)C(=O)N1C (stereo not given),4.57% (active)
17,Clc1c(Cl)[n+](Cc2ccc3ccccc3c2)cn1Cc1ccc2ccccc2c1,-22.6% (active)
18,O=C1OC2(c3ccccc31)c1ccccc1-c1ccccc12,40.2%
19,O=C(c1ccc(Cl)cc1Cl)N1c2ccccc2Sc2ccccc21,51.4%
20,Cc1nc(/N=C(\N)NC(=O)Nc2cccc(Cl)c2)sc1C,55.2%
